Measured values from PubChem BioAssay (EPA / NIEHS).
Several values for one entry are separate records, joined by “and”; a condition that tells them apart may be missing. Identical values can stand only once. The source holds several records for some structures; these can differ, active in one and inactive in another. Activity calls are given as the source filed them. Rule for the calls: active = hit-call score of the fitted dose curve at least 0.9, where 1 is the maximum; inactive = score below 0.9.

These molecules were tested against Hypoxia-inducible factor 1-alpha (Homo sapiens) (UniProt Q16665) (assay: ATG_HIF1a_CIS: Attagene CIS-FACTORIAL HepG2 Assay for human Hypoxia Inducible Factor 1 (HIF1A) (AID 2282951)). Details: HepG2 Attagene cis-factorial HIF1a reporter transcription; actives raise or lower the signal.
Outline: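 Activity is fitted in both directions relative to DMSO. Reporter transcripts are read by RT-PCR, fluorescent primer extension and capillary electrophoresis after 24 h chemical treatment. The cells are HepG2 carrying transiently transfected cis-element-driven reporter units responding to endogenous factors.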

Chain of Hypoxia-inducible factor 1-alpha (Homo sapiens) (Q16665 whole entry, looked up): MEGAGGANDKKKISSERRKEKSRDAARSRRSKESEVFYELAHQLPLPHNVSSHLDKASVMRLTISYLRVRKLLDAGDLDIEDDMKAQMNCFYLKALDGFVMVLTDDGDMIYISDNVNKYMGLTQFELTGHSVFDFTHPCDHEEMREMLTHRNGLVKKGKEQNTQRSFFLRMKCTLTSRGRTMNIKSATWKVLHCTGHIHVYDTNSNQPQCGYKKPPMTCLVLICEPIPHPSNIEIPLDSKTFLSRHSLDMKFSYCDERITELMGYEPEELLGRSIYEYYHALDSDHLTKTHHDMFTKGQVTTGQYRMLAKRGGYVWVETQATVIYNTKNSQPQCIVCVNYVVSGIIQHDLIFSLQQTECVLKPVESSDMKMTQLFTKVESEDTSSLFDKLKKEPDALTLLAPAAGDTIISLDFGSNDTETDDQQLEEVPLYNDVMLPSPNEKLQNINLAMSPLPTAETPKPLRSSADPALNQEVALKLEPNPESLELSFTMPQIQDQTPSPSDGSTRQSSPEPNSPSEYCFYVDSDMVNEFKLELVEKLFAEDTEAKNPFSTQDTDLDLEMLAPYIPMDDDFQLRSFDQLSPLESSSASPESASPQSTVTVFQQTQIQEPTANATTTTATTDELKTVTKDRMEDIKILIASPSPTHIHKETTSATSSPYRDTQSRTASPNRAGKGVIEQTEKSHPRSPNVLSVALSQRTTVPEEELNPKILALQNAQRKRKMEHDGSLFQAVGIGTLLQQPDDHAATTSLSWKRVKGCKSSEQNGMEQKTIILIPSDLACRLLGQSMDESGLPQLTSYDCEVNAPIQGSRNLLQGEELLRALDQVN

Q: For `c1ccc2c(c1)CCC2`, which AC50 is on record?
A: 36.5 µM (active)

Q: With `CC(C)(C)c1ccc(O)c(O)c1` as the molecule, how does the AC50 read?
A: 26.1 µM (active) and 25.9 µM (active) and 25.5 µM (active)

Q: And the outcome?
A: inactive

Q: `CCCCCCCCCCCC(=O)NCCCN(C)C` was tested. Which AC50 did it give?
A: 18.1 µM (active)

Q: Which AC50 does the source give for `O=C1c2ccc(O)c(O)c2C(=O)c2c(O)ccc(O)c21` here?
A: 12.6 µM (active)

Q: Which outcome does the source give for `Cc1ccc(C(=O)c2ccccc2)cc1` here?
A: inactive

Q: Which outcome does the source give for `Nc1ccc(O)c(C(=O)O)c1` here?
A: inactive

Q: For `CCCCc1oc2ccccc2c1C(=O)c1cc(I)c(OCCN(CC)CC)c(I)c1`, which AC50 is on record?
A: 7.78 µM (active)

Q: Which results are given for `O=C(O)C(F)(F)OC(F)(F)C(F)(F)OC(F)(F)C(F)(F)OC(F)(F)C(F)(F)C(F)(F)C(F)(F)F`?
A: AC50: 28.2 µM (active); outcome: inactive

Q: For `CC[N+](CC)(CC)Cc1ccccc1`, which outcome is on record?
A: inactive

Q: With `O=C1Cc2ccccc2N1c1c(Cl)cccc1Cl` as the molecule, how does the AC50 read?
A: 75.3 µM (active)

Q: With `CN(C)c1ccc(C(=C2C=CC(=[N+](C)C)C=C2)c2ccccc2)cc1` as the molecule, how does the outcome read?
A: inactive

Q: For `CCCCC(CC)C(=O)OCCOCCOCCOCCOC(=O)C(CC)CCCC` (centres undefined), which outcome is on record?
A: inactive

Q: With `C[C@]12CC[C@@H]3c4ccc(O)cc4CC[C@H]3[C@@H]1CC[C@@H]2OC(=O)CCC1CCCC1` as the molecule, how does the outcome read?
A: inactive

Q: How did the outcome turn out when `FC(OC(F)(F)C(F)(F)C(F)(F)F)C(F)(F)F` (centres undefined) was run?
A: inactive

Q: With `COCN(COC)c1nc(N(COC)COC)nc(N(COC)COC)n1` as the molecule, how does the outcome read?
A: inactive

Q: `CC=O` was tested. Which outcome did it give?
A: inactive

Q: How did the outcome turn out when `CCCCCCCCCCCCCCC` was run?
A: inactive

Q: `CC(C)CCOCCC(C)C` was tested. Which outcome did it give?
A: inactive

Q: For `CCc1ccccc1O`, which outcome is on record?
A: inactive

Q: For `O=P(O)(O)CCC(F)(F)C(F)(F)C(F)(F)C(F)(F)C(F)(F)C(F)(F)F`, which outcome is on record?
A: inactive

Q: With `Nc1ccn([C@@H]2O[C@H](CO)[C@@H](O)C2O)c(=O)n1` (some centres undefined) as the molecule, how does the outcome read?
A: inactive

Q: For `O=S(=O)(c1ccc(OCc2ccccc2)cc1)c1ccccc1O`, which AC50 is on record?
A: 33.4 µM (active)

Q: What does the source list for `CC(C)C=O`?
A: AC50: 157 µM (active); outcome: inactive

Q: `Cc1ccc(S(=O)(=O)O)cc1` was tested. Which outcome did it give?
A: inactive

Q: How did the AC50 turn out when `Cc1cc(Cc2cc(C)cc(C(C)(C)C)c2O)c(O)c(C(C)(C)C)c1` was run?
A: 41.4 µM (active)

Q: For `Cc1ccc(N=Nc2c(O)ccc3ccccc23)c(C)c1`, which AC50 is on record?
A: 13.2 µM (active)

Q: With `O=C1OC(=O)c2cc(-c3ccc4c(c3)C(=O)OC4=O)ccc21` as the molecule, how does the outcome read?
A: inactive

Q: `O=C1c2ccccc2C(=O)c2c(O)c(O)cc(O)c21` was tested. Which outcome did it give?
A: inactive

Q: Which outcome does the source give for `CCC(=O)O` here?
A: inactive

These molecules were tested against Hepatocyte nuclear factor 6 (Homo sapiens) (UniProt Q9UBC0) (assay: ATG_HNF6_CIS: Attagene CIS-FACTORIAL HepG2 Assay for human Hepatocyte Nuclear Factor 6 (HNF6) (AID 2282952)). Details: HepG2 Attagene cis-factorial HNF6 reporter transcription; actives raise or lower the signal.
Outline: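 Twenty-four-hour chemical treatment of reporter-transfected HepG2 cells precedes RNA isolation, DNase-treated reverse transcription and PCR of reporter sequences. Labelled fragments are sized by capillary electrophoresis and fitted bidirectionally versus DMSO.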

Chain of Hepatocyte nuclear factor 6 (Homo sapiens) (Q9UBC0 whole entry, looked up, the tested form may be a part): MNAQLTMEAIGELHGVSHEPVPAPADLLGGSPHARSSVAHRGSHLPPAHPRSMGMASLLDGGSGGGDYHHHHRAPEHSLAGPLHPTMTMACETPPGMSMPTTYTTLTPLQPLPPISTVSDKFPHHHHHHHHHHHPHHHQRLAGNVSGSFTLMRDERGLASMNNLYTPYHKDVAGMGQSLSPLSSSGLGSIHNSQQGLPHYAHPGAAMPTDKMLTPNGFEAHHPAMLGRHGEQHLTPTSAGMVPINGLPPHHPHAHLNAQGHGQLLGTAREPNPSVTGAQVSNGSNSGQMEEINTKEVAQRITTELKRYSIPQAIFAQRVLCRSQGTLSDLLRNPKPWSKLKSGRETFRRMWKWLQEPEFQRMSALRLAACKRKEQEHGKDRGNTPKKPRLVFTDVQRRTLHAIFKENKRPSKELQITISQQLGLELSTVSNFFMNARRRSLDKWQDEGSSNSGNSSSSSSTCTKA

Q: For `c1ccc2c(c1)CCC2`, which outcome is on record?
A: inactive

Q: With `CC(C)(C)c1ccc(O)c(O)c1` as the molecule, how does the outcome read?
A: inactive

Q: For `CN(Cc1cnc2nc(N)nc(N)c2n1)c1ccc(C(=O)N[C@@H](CCC(=O)O)C(=O)O)cc1`, which outcome is on record?
A: inactive

Q: With `CCCCCCCCCCCC(=O)NCCCN(C)C` as the molecule, how does the outcome read?
A: inactive

Q: Which outcome does the source give for `Cc1ccc(C(=O)c2ccccc2)cc1` here?
A: inactive

Q: With `Nc1ccc(O)c(C(=O)O)c1` as the molecule, how does the outcome read?
A: inactive

Q: Which results are given for `O=C(O)C(F)(F)OC(F)(F)C(F)(F)OC(F)(F)C(F)(F)OC(F)(F)C(F)(F)C(F)(F)C(F)(F)F`?
A: AC50: 70.1 µM (active); outcome: inactive

Q: How did the outcome turn out when `CC[N+](CC)(CC)Cc1ccccc1` was run?
A: inactive

Q: For `O=C1Cc2ccccc2N1c1c(Cl)cccc1Cl`, which outcome is on record?
A: inactive

Q: How did the outcome turn out when `CCCCC(CC)C(=O)OCCOCCOCCOCCOC(=O)C(CC)CCCC` (centres undefined) was run?
A: inactive

Q: Which outcome does the source give for `c1cnc2c(c1)ccc1cccnc12` here?
A: inactive

Q: How did the AC50 turn out when `C[C@]12CC[C@@H]3c4ccc(O)cc4CC[C@H]3[C@@H]1CC[C@@H]2OC(=O)CCC1CCCC1` was run?
A: 125 µM (active)

Q: For `FC(OC(F)(F)C(F)(F)C(F)(F)F)C(F)(F)F` (centres undefined), which outcome is on record?
A: inactive

Q: For `COCN(COC)c1nc(N(COC)COC)nc(N(COC)COC)n1`, which outcome is on record?
A: inactive

Q: Which outcome does the source give for `CC=O` here?
A: inactive

Q: With `CCCCCCCCCCCCCCC` as the molecule, how does the outcome read?
A: inactive

Q: With `Cc1ccccc1C(OCCN(C)C)c1ccccc1` (centres undefined) as the molecule, how does the outcome read?
A: inactive

Q: `CC(C)CCOCCC(C)C` was tested. Which outcome did it give?
A: inactive

Q: Which outcome does the source give for `CCc1ccccc1O` here?
A: inactive

Q: Which outcome does the source give for `CC1=NN(c2ccccc2)C(=O)C1` here?
A: inactive

Q: How did the AC50 turn out when `O=S(=O)(c1ccc(OCc2ccccc2)cc1)c1ccccc1O` was run?
A: 61.3 µM (active)

Q: `Cc1ccc(N=Nc2c(O)ccc3ccccc23)c(C)c1` was tested. Which outcome did it give?
A: inactive

Q: For `O=C1OC(=O)c2cc(-c3ccc4c(c3)C(=O)OC4=O)ccc21`, which outcome is on record?
A: inactive

Q: With `O=C1c2ccccc2C(=O)c2c(O)c(O)cc(O)c21` as the molecule, how does the outcome read?
A: inactive

Q: Which outcome does the source give for `CCC(=O)O` here?
A: inactive

The molecules below were run against Heat shock factor protein 1 (Homo sapiens) (UniProt Q00613) (assay: ATG_HSE_CIS: Attagene CIS-FACTORIAL HepG2 Assay for human Heat Shock Transcription Factor 1 (HSE) (AID 2282953)). Details: HepG2 HSE cis-reporter, Attagene RNA transcription; actives raise or lower the signal.
Outline: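 HepG2 cells transiently transfected with multiple reporter transcription units under cis-regulatory promoter control, measuring endogenous transcription factor activity. After 24 h chemical exposure, reporter mRNA quantified by RT-PCR, fluorescent labelling, HpaI digestion and capillary electrophoresis; bidirectional fit versus DMSO.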

Chain of Heat shock factor protein 1 (Homo sapiens) (Q00613 whole entry, looked up): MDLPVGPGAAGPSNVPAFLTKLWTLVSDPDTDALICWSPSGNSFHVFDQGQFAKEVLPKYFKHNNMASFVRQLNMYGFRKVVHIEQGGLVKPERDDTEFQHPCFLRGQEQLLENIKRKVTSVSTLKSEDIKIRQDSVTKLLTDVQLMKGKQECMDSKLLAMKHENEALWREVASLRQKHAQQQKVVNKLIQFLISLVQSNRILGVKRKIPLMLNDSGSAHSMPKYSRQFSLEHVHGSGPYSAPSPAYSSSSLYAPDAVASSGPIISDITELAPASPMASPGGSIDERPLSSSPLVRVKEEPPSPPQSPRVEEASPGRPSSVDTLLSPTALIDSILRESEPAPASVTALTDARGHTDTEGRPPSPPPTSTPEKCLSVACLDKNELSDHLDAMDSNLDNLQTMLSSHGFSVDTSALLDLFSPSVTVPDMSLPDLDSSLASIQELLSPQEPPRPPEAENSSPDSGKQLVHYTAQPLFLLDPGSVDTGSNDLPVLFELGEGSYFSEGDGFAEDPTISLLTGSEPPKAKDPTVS

Q: Which outcome does the source give for `c1ccc2c(c1)CCC2` here?
A: inactive

Q: How did the AC50 turn out when `CC(C)(C)c1ccc(O)c(O)c1` was run?
A: 133 µM (active) [middle of 5 runs]

Q: For `CN(Cc1cnc2nc(N)nc(N)c2n1)c1ccc(C(=O)N[C@@H](CCC(=O)O)C(=O)O)cc1`, which outcome is on record?
A: inactive

Q: With `CCCCCCCCCCCC(=O)NCCCN(C)C` as the molecule, how does the AC50 read?
A: 17.5 µM (active)

Q: Which outcome does the source give for `O=C1c2ccc(O)c(O)c2C(=O)c2c(O)ccc(O)c21` here?
A: inactive

Q: With `Cc1ccc(C(=O)c2ccccc2)cc1` as the molecule, how does the outcome read?
A: inactive

Q: How did the outcome turn out when `Nc1ccc(O)c(C(=O)O)c1` was run?
A: inactive

Q: Which outcome does the source give for `CCCCc1oc2ccccc2c1C(=O)c1cc(I)c(OCCN(CC)CC)c(I)c1` here?
A: inactive

Q: `O=C(O)C(F)(F)OC(F)(F)C(F)(F)OC(F)(F)C(F)(F)OC(F)(F)C(F)(F)C(F)(F)C(F)(F)F` was tested. Which AC50 did it give?
A: 23.7 µM (active)

Q: What about the outcome of the same molecule?
A: inactive

Q: Which outcome does the source give for `CC[N+](CC)(CC)Cc1ccccc1` here?
A: inactive

Q: With `O=C1Cc2ccccc2N1c1c(Cl)cccc1Cl` as the molecule, how does the AC50 read?
A: 130 µM (active)

Q: `CN(C)c1ccc(C(=C2C=CC(=[N+](C)C)C=C2)c2ccccc2)cc1` was tested. Which AC50 did it give?
A: 1.46 µM (active) and 1.26 µM (active)

Q: How did the outcome turn out when `CCCCC(CC)C(=O)OCCOCCOCCOCCOC(=O)C(CC)CCCC` (centres undefined) was run?
A: inactive

Q: `c1cnc2c(c1)ccc1cccnc12` was tested. Which AC50 did it give?
A: 144 µM (active)

Q: What about the outcome of the same molecule?
A: inactive

Q: With `CN(C)CCOC(c1ccccc1)c1ccccc1` as the molecule, how does the outcome read?
A: inactive

Q: `C[C@]12CC[C@@H]3c4ccc(O)cc4CC[C@H]3[C@@H]1CC[C@@H]2OC(=O)CCC1CCCC1` was tested. Which outcome did it give?
A: inactive

Q: How did the outcome turn out when `Cc1cc(=O)oc2cc(O)ccc12` was run?
A: inactive

Q: `FC(OC(F)(F)C(F)(F)C(F)(F)F)C(F)(F)F` (centres undefined) was tested. Which outcome did it give?
A: inactive

Q: Which outcome does the source give for `COCN(COC)c1nc(N(COC)COC)nc(N(COC)COC)n1` here?
A: inactive

Q: With `CC=O` as the molecule, how does the outcome read?
A: inactive

Q: How did the outcome turn out when `CCCCCCCCCCCCCCC` was run?
A: inactive

Q: For `Cc1ccccc1C(OCCN(C)C)c1ccccc1` (centres undefined), which outcome is on record?
A: inactive

Q: `CC(=O)Nc1ccc(O)cc1` was tested. Which outcome did it give?
A: inactive

Q: With `CC(C)CCOCCC(C)C` as the molecule, how does the outcome read?
A: inactive

Q: How did the outcome turn out when `CCc1ccccc1O` was run?
A: inactive

Q: How did the outcome turn out when `O=P(O)(O)CCC(F)(F)C(F)(F)C(F)(F)C(F)(F)C(F)(F)C(F)(F)F` was run?
A: inactive

Q: `Nc1ccn([C@@H]2O[C@H](CO)[C@@H](O)C2O)c(=O)n1` (some centres undefined) was tested. Which outcome did it give?
A: inactive

Q: For `CC1=NN(c2ccccc2)C(=O)C1`, which outcome is on record?
A: inactive

Q: Which AC50 does the source give for `O=S(=O)(c1ccc(OCc2ccccc2)cc1)c1ccccc1O` here?
A: 44.2 µM (active)

Q: Which outcome does the source give for `Cc1cc(Cc2cc(C)cc(C(C)(C)C)c2O)c(O)c(C(C)(C)C)c1` here?
A: inactive

Q: With `Cc1ccc(N=Nc2c(O)ccc3ccccc23)c(C)c1` as the molecule, how does the AC50 read?
A: 3.78 µM (active)

Q: Which outcome does the source give for `O=C1OC(=O)c2cc(-c3ccc4c(c3)C(=O)OC4=O)ccc21` here?
A: inactive

Q: With `O=C1c2ccccc2C(=O)c2c(O)c(O)cc(O)c21` as the molecule, how does the outcome read?
A: inactive

Q: For `CCC(=O)O`, which outcome is on record?
A: inactive
